# Inconclusive results are not listed. Calls of active or inactive are those of the source. Calls follow the shape of the dose curve; as a rule, active = well fitted cell-killing curve with a large enough effect in the repeat runs; inconclusive = weak or mixed curves, or effect the other way; inactive = flat fitted curve, though single readings scatter.
# Assay: Human pregnane X receptor (PXR) small molecule agonists, qHTS cell viability counter screen (AID 1346977); also: nearly all actives have a fitted effect of over 50% in size
# Conditions: PXR-Luc HepG2 viability, CellTiter-Fluor, 24 h; series mostly up to 92.4 µM; activity change, negative = cytotoxicity: at the top concentration
# From the text: U.S. Tox21 Program National Center for Advancing Translational Sciences [NCATS] NIH Chemical Genomics Center [NCGC] U.S. Environmental Protection Agency [EPA] National Institutes of Environmental Health Sciences [NIEHS] National Toxicology Program [NTP] U.S. Food and Drug Administration [FDA] Tox21 Assay Overview: The human pregnane X receptor (hPXR) regulates the expression of several drug metabolizing enzymes and induction of these proteins is a major mechanism for developing drug resistance in cancer. One such key enzyme catalyzing the drug metabolism is cytochrome P450 3A4 (CYP3A4). Changes in CYP3A4 expression affect drug metabolism, thereby reducing the therapeutic efficacy and altering toxicological response to a drug and which finally causes adverse drug interaction. To screen Tox21 libraries for compounds that activate hPXR-mediated CYP3A4 gene expression, PXR-Luc HepG2 cells were used. Also cytotoxicity of the compounds was tested in parallel by measuring the cell viability using CellTiter-Fluor assay system in the same wells.
# Tox21 Assay Protocol Summary: PXR-Luc HepG2 cells were dispensed at 2,000 per well in 5uL of assay medium containing 5% charcoal-stripped FBS into white solid bottom 1536-well plates (Corning Life Sciences, Corning, NY) using a Multidrop Combi (Thermo Scientific, Waltham, MA) dispenser. The assay plates were incubated at 37 C and 5% CO2 for 5hr, and then 23nL of compounds dissolved in DMSO and positive control were transferred using a Pintool station (Wako, San Diego, CA). The assay plates were incubated at 37C and 5% CO2 for 24hr. For cytotoxicity read, after 23hr incubation at 37C, 1uL CellTiter-Fluor reagent (Promega Corporation, Madison, WI) was added to each well of the assay plates using Flying Reagent Dispenser (FRD, Aurora Discovery, San Diego, CA). After 1hr incubation at 37C and 5% CO2, the fluorescence signal was quantified using a ViewLux plate reader (PerkinElmer, Shelton, CT).
# % is scaled to controls: 0 for no effect and ±100 for the full control effect.
row,Compound,"activity change, negative = cytotoxicity"
1,COc1cccc(OC)c1,1.23% (inactive)
2,C[N+](C)(C)CC[N+]1(C)Cc2c(Cl)c(Cl)c(Cl)c(Cl)c2C1,-1.91% [at 42.5 µM] (inactive)
3,CC(C)(O)C(=O)c1ccc(OCCO)cc1,4.56% (inactive)
4,[O-][N+](=Nc1ccccc1)c1ccccc1,-5.72% (inactive)
5,COC(=O)c1ccc(C(=O)OC)c(C(=O)OC)c1,1.51% (inactive)
6,CCOC(=O)Cn1c(=O)sc2cccc(Cl)c21,-1.57% (inactive)
7,CCO[Si](CCCN=C=O)(OCC)OCC,7.52% (inactive)
8,CC(C)[N+](C)(C)CC(O)COc1cccc2ccccc12 (stereo not given),11.5% [at 42.5 µM] (inactive)
9,C/C=C1\C(=O)C[C@H]2[C@@H]3CCC4=CC(=O)CC[C@]4(C)[C@H]3CC[C@]12C,-2.44% [at 42.5 µM] (inactive)
10,Nc1nc(F)nc2c1ncn2[C@@H]1O[C@H](CO)[C@@H](O)[C@@H]1O,-16.7% [at 42.5 µM] (inactive)
11,Cn1cnc2c(=O)[nH]c(N)nc21,-0.181% (inactive)
12,NC(=O)c1c(Cl)cccc1Cl,22.8% (inactive)
13,CC/C=C\CCCCO,3.78% (inactive)
14,Oc1cc(O)c2c(c1)O[C@H](c1ccc(O)c(O)c1)[C@H](O)C2,-0.605% [at 42.5 µM] (inactive)
15,OCC(CO)(CO)COCC(CO)(CO)CO,10.2% (inactive)
16,CC(C=O)Cc1ccc(C(C)C)cc1 (stereo not given),-0.354% (inactive)
17,O=Cc1ccccc1[N+](=O)[O-],2% (inactive)
18,Cc1ccccc1C(=O)O,-2.97% (inactive)
19,CC(=O)c1ccc(C)cc1,2.3% (inactive)
20,CC(C)[C@H](N)C(=O)OCCOCn1cnc2c(=O)[nH]c(N)nc21,21.8% [at 42.5 µM] (inactive)

row,Compound,"activity change, negative = cytotoxicity"
1,CC(=O)N[C@@H](CCC(N)=O)C(=O)O,4.76% [at 42.5 µM] (inactive)
2,COc1ccc2cc(C=O)ccc2c1,-0.113% [at 42.5 µM] (inactive)
3,CN(C)CCn1nnnc1SCC1=C(C(=O)O)N2C(=O)[C@@H](NC(=O)Cc3csc(N)n3)[C@H]2SC1,0.424% [at 42.5 µM] (inactive)
4,COC(=O)CCCC(=O)O,-1.18% (inactive)
5,O=C1C(CCS(=O)c2ccccc2)C(=O)N(c2ccccc2)N1c1ccccc1 (stereo not given),-3.23% [at 42.5 µM] (inactive)
6,CC(C)c1ccc2oc3nc(N)c(C(=O)O)cc3c(=O)c2c1,9.04% [at 42.5 µM] (inactive)
7,CCn1cc(C(=O)O)c(=O)c2cc(F)c(N3CCN(C)CC3)cc21,4.23% [at 19 µM] (inactive)
8,Cc1nccn1CC1CCc2c(c3ccccc3n2C)C1=O (stereo not given),10.1% [at 42.5 µM] (inactive)
9,CC(C)CCCCCCN,0.623% (inactive)
10,O=C(O)C1CCC1,27.4% [at 42.5 µM] (inactive)
11,CC(C)(C)CC(C)(C)N,0.0011% (inactive)
12,CCCc1ccccc1O,2.25% (inactive)
13,C=C(C)C(=O)NCCCN(C)C,-0.113% (inactive)
14,CCCCc1ccc2cccc(S(=O)(=O)O)c2c1,10.9% (inactive)
15,Cc1ccc(N)cc1[N+](=O)[O-],-10.7% (inactive)
16,Cn1ccc2cc3c(cc21)CCN3C(=O)Nc1cccnc1,0% [at 19 µM] (inactive)
17,COC(C(=O)O)c1ccccc1 (stereo not given),0.767% (inactive)
18,O=C(O)/C=C/c1ccc(Cn2ccnc2)cc1,2.55% [at 42.5 µM] (inactive)
19,CC(C)(C)OC(=O)N1C[C@@H](F)C[C@H]1C(=O)O,-0.461% (inactive)
20,Cc1ccc(Nc2ccc(O)c3c2C(=O)c2ccccc2C3=O)cc1,4.42% (inactive)
